Measurements as given in article PMC4336329 (PLoS ONE, 2015).
The whole screen tested about 310,000 compounds, of which about 14,000 (4.5%) showed an effect of 50% or more. Effects have a minus sign here. The sample as a whole holds a higher share of strong results than the screen did.

target: human ether-à-go-go-related gene (hERG) potassium channel (human, UniProt Q12809); assay: primary screen, population patch clamp on CHO cells stably expressing hERG; higher = less effect of the substance
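Note: peak tail current of the secondary pulse compared with the same well before compound.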

Sequence of human ether-à-go-go-related gene (hERG) potassium channel (Q12809 whole entry, looked up): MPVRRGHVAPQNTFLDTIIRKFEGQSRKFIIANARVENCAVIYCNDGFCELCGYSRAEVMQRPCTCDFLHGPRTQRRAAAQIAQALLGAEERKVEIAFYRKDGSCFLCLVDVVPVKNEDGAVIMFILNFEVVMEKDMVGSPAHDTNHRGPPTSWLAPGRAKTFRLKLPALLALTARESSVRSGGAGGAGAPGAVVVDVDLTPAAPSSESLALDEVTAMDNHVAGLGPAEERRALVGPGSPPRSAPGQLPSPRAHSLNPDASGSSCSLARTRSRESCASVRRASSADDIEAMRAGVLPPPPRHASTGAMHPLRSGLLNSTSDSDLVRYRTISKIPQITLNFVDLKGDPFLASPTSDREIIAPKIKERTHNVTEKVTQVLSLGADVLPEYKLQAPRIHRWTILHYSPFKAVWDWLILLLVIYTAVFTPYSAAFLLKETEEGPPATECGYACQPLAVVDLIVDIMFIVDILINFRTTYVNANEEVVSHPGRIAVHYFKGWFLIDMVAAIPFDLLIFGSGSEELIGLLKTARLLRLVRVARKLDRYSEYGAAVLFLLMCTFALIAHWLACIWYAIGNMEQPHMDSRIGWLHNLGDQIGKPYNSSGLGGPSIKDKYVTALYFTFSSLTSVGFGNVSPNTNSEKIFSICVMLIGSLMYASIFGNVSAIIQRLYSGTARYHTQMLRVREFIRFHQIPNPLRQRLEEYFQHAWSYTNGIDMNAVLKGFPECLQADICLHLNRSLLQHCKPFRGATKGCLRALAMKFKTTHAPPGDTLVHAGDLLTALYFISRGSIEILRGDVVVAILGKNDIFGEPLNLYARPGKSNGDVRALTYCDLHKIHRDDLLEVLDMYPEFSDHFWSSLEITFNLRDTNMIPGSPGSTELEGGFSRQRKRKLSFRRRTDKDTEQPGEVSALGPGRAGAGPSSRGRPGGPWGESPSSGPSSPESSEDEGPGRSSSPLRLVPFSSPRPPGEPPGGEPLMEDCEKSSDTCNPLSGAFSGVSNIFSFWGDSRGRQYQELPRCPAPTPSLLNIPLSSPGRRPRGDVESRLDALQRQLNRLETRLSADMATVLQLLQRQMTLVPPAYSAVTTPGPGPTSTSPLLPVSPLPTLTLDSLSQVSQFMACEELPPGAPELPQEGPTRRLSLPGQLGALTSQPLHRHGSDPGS

SMILES	hERG current change (%, negative = inhibition) at 10uM
Cc1ccc(S(=O)(=O)N(C)CC(=O)NCCCn2ccnc2)cc1	9.92%
COc1ccc(NC(=O)C2CCCN(S(=O)(=O)c3ccc4[nH]c(=O)ccc4c3)C2)cc1 (stereo not shown)	9.08%
CCOc1ccc(C(=O)C2CCN(C(=O)c3ccc([N+](=O)[O-])cc3)CC2)cc1	-79.9%
CC(=O)Oc1ccc2c(C)c(CC(C)O)c(=O)oc2c1 (stereo not shown)	6.98%
Cc1cc(NC(=O)CN2C(=O)NC(c3ccccc3)(c3ccc(C)c(C)c3)C2=O)no1 (stereo not shown)	-48.5%
Cc1ccccc1N1CCN(C2CCCN(C(=O)c3cnsn3)C2)CC1 (stereo not shown)	-58.2%
O=C(c1cc2ccccc2o1)N1CCN(c2cccc(C(F)(F)F)c2)CC1	3.21%
Cc1ccc(C(=O)c2nocc2C(=O)c2cccs2)cc1	-19.7%
CCOC(=O)C1(CCOc2ccccc2)CCN(C(=O)CCSC)CC1	-42%
COc1ccc(OC)c(N2CC(O)(c3cccs3)[N+]3=C2SCCC3)c1.[Br-] (stereo not shown)	-50.5%
CCc1sc(C(C2C(=O)CC(C)(C)CC2=O)C2C(=O)CC(C)(C)CC2=O)cc1[N+](=O)[O-]	-5.07%
CCOc1ccc(CN2CCN(CCCc3ccccc3)C(CCO)C2)cc1 (stereo not shown)	-75.5%
O=C1OCCC1Sc1nnc(-c2cccs2)n1Cc1ccccc1 (stereo not shown)	-29.5%
O=C(CCl)Oc1ccc2occ(C(=O)c3cccs3)c2c1	0.872%
Cc1cc(C(=O)Nc2ccc3c(c2)OCCO3)c2ccccc2n1	18.4%
CN1CCN(C(=O)c2cccc(S(=O)(=O)N3CCCCC3)c2)CC1	-7.44%
O=C(c1ccc(Br)o1)N1CCC(Cc2ccccc2)CC1	-10.5%
Cc1ccc(Cc2nnc(SCC(=O)Nc3c(C)cccc3C)[nH]c2=O)cc1	-9.17%
Cc1ccc(CNc2nc3ccccc3n3nnnc23)cc1	10.6%
Clc1ccc(CSc2nnc(CN3CCOCC3)n2-c2ccccc2)cc1Cl	-74.1%

SMILES	hERG current change (%, negative = inhibition) at 10uM
Cc1ccc(C)c(SCC(=O)Nc2cccnc2Cl)c1	0.545%
CC(C)N1CCN(Cc2ccc(Oc3ncccn3)cc2)CC1CCO (stereo not shown)	10.9%
Cc1cc(C)cc(NC(=S)N2CCN(S(=O)(=O)c3ccccc3)CC2)c1	0.86%
CN1CCc2cc(Cl)c(O)cc2[C@@H](c2ccccc2)C1.Cl	-56%
O=C(Nc1ccc(Oc2cccnc2)cc1)C1CCN(Cc2cc(Cl)ccc2O)CC1	-45.9%
CC(C)[C@@H](C(=O)NC1CCN(Cc2ccccc2)CC1)N1C(=O)N2CCc3c([nH]c4ccccc34)[C@@]2(C)C1=O	-74.6%
O=C(COc1ccc2c(c1)oc(=O)c1ccccc12)NCCN1CCOCC1	-11%
Cc1ccc(/C=C/C(=O)O)cc1S(=O)(=O)N(CCO)CCO	8.09%
CCOC(=O)NC(=O)CSc1nc2ccc(C)cc2[nH]1	8.02%
CCN(CC(=O)Nc1ccc2c(c1)OCCO2)C(=O)CSCC(=O)Nc1ccc(C)cc1	-31.1%
Cc1ccc(CNC(=O)c2cc(-c3ccccc3)nn2CC2CC(c3cccnc3)=NO2)cc1 (stereo not shown)	-69.7%
COc1cc(CN2CCCC(N3CCN(c4ccccc4C)CC3)C2)ccc1O (stereo not shown)	-27%
COc1ccc(N(CC(=O)NCC2CCCO2)S(=O)(=O)c2ccc(C)cc2)cc1OC (stereo not shown)	-3.96%
CCOc1ccc(CCNC(=O)CN2C(=O)COc3ccc(S(=O)(=O)N4CCOCC4)cc32)cc1	-6.84%
O=C(NCCN1CCOCC1)C1CC(=O)N(c2ccc(F)c(Cl)c2)C1 (stereo not shown)	-3.45%
Cc1cc(OCCOCCN2CCCC2)ccc1C(C)C	-53.9%
CN1C(=O)c2ccc(C(=O)Nc3ccccc3O)cc2C1=O	4.6%
N=c1c2c(ncn1CCN1CCOCC1)Oc1ccc3ccccc3c1C2c1ccccc1 (stereo not shown)	-49.3%
Cc1ccc(NC(=O)NNC(=O)C2CC(c3cccnc3)=NO2)cc1 (stereo not shown)	4.19%
Cc1cccc(CSCCNC(=O)CSCc2ccc([N+](=O)[O-])cc2)c1	-47.8%

SMILES	hERG current change (%, negative = inhibition) at 10uM
O=C(NCc1nc2ccccc2[nH]1)C1=C[C@@H](c2ccccc2)C[C@@H](OCc2ccc(CO)cc2)O1	-64.9%
CC(C)N(O)C(=O)NC(C)(C)C	11.5%
COc1ccccc1Nc1nc(N)nc(CN2CCc3ccccc3C2)n1	-44.8%
O=C(NCc1ccc(Cl)cc1)C1CCN(S(=O)(=O)c2cc([N+](=O)[O-])ccc2Cl)CC1	-59%
COCCN(Cc1cc2cc3c(cc2nc1Cl)OCO3)C(=O)Nc1ccccc1OC	16.3%
COCC(=O)OCC(=O)N1N=C(c2ccc(Cl)cc2)CC1c1ccco1 (stereo not shown)	-28.1%
C[C@@H]1CN(C2CCN(Cc3nc(C(c4ccccc4)c4ccccc4)no3)CC2)C[C@H](C)O1	-38.6%
CCS(=O)(=O)Nc1ccc(-c2nnc(SCC(=O)c3ccc(NC(C)=O)c(OC)c3)o2)cc1	-23.8%
COc1ccc2[nH]c3c(=O)n4c(nc3c2c1)SCC4	6.11%
C#CC(C)(C)NC(=O)c1ccccc1OC	1.69%
Cc1ccc(CN2CC3CC(C2)c2cccc(=O)n2C3)cc1 (stereo not shown)	-5.29%
Cc1ccc(-n2c(SCC(=O)Nc3ccc(N4CCOCC4)cc3)nc3ccccc3c2=O)cc1	6.08%
COc1ccc(OC)c(NC(=O)c2ccc(Cl)cc2)c1	-5.32%
O=C(Nc1ccc(C(=O)N2CCN(c3ccc(F)cc3)CC2)cc1)C1=CSCCO1	-38.1%
O=C(/C=C/c1ccco1)NC(=S)Nc1ccc(O)c(-c2nc3ccccc3s2)c1	13.2%
CC(=O)N1CCCN(Cc2cn(-c3cc(C)ccc3C)nc2-c2ccccc2)CC1	-30.3%
O=C(COC(=O)CCCc1c[nH]c2ccccc12)Nc1ccc2c(c1)OCO2	15.1%
CC(=O)OCCn1c(C)[n+](CCOC(C)=O)c2cc(Cl)c(Cl)cc21.[I-]	14.7%
